Among all 5,500 compounds or so, about 2,000 (36%) were called active. Roughly 18% stayed inconclusive and do not appear here. Rule as the data show it: active = normalized growth mostly below about 0.91 (no sharp cut-off); inconclusive = no clear call, values can overlap the other calls; inactive = mostly above about 0.92. This is one part of the list.
Assay: chemical genetic growth profiling, strain panel (AID 1159580);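 also: tested at 20 µM; growth read once vehicle control cultures reached saturation at 30 °C; 1 = growth at the plate median or of vehicle wells; lower values mean less growth of the strain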
Conditions: growth OD
[1] = S. cerevisiae deletion strains, locus YAL013W, strain DEP1, hits give low values
[2] = S. cerevisiae deletion strains, locus YDR150W, strain NUM1, hits give low values
[3] = S. cerevisiae deletion strains, locus YGR229C, strain SMI1, hits give low values
[4] = S. cerevisiae deletion strains, locus YNL153C, strain GIM3, hits give low values
[5] = S. cerevisiae deletion strains, locus YNL322C, strain KRE1, hits give low values
[6] = S. cerevisiae deletion strains, locus YBR229C, strain ROT2, hits give low values
[7] = S. cerevisiae deletion strains, locus YDL101C, strain DUN1, hits give low values
[8] = S. cerevisiae deletion strains, locus YDL134C, strain PPH21, hits give low values
[9] = S. cerevisiae deletion strains, locus YEL061C, strain CIN8, hits give low values
[10] = S. cerevisiae deletion strains, locus YGR078C, strain PAC10, hits give low values
[11] = S. cerevisiae deletion strains, locus YHR030C, strain SLT2, hits give low values
[12] = S. cerevisiae deletion strains, locus YHR087W, strain rtc3, hits give low values
[13] = S. cerevisiae deletion strains, locus YJL187C, strain SWE1, hits give low values
[14] = S. cerevisiae deletion strains, locus YJR043C, strain POL32, hits give low values
[15] = S. cerevisiae deletion strains, locus YJR075W, strain HOC1, hits give low values
[16] = S. cerevisiae deletion strains, locus YLR039C, strain RIC1, hits give low values
[17] = S. cerevisiae deletion strains, locus YLR058C, strain SHM2 (second series), hits give low values
[18] = S. cerevisiae deletion strains, locus YLR085C, strain ARP6, hits give low values
[19] = S. cerevisiae deletion strains, locus YLR262C, strain YPT6, hits give low values
[20] = S. cerevisiae deletion strains, locus YML094W, strain GIM5, hits give low values
[21] = S. cerevisiae deletion strains, locus YMR219W, strain ESC1, hits give low values
[22] = S. cerevisiae deletion strains, locus YMR263W, strain SAP30, hits give low values
[23] = S. cerevisiae deletion strains, locus YNL298W, strain CLA4 (second series), hits give low values
[24] = S. cerevisiae deletion strains, locus YNR030W, strain Alg12, hits give low values
[25] = S. cerevisiae deletion strains, locus YOL006C, strain TOP1, hits give low values
[26] = S. cerevisiae deletion strains, locus YPL055C, strain LGE1, hits give low values
[27] = S. cerevisiae deletion strains, locus YPL241C, strain CIN2, hits give low values
[28] = S. cerevisiae deletion strains, locus YPR135W, strain CTF4, hits give low values
[29] = S. cerevisiae strains, strain wild type, hits give low values

Measured: normalized growth

CCS(=O)(=O)Nc1cccc(C(=C2CCCCC2)c2cnc[nH]2)c1
inactive: [1] 0.982 | S. cerevisiae deletion strains, locus YAL040C, strain CLN3, hits give low values 1 | [2] 1.02 | S. cerevisiae deletion strains, locus YDR363W, strain ESC2, hits give low values 0.974 | S. cerevisiae deletion strains, locus YER002W, strain NOP16, hits give low values 1.04 | [3] 1 | [4] 1.03 | S. cerevisiae deletion strains, locus YNL175C, strain NOP13, hits give low values 1 | S. cerevisiae deletion strains, locus YNL197C, strain WHI3, hits give low values 1 | S. cerevisiae deletion strains, locus YNL224C, strain SQS1, hits give low values 1.01 | [5] 0.994 | S. cerevisiae deletion strains, locus YOR083W, strain WHI5 (second series), hits give low values 1.02

Cc1ccc(S(=O)(=O)Nc2ccc(C)c([N+](=O)[O-])c2)cc1
inactive: [1] 0.995 | [6] 0.988 | [7] 0.95 | [8] 0.994 | [2] 0.958 | [9] 1.03 | [10] 0.986 | [3] 1 | [11] 0.989 | [12] 1.02 | [13] 1.01 | [14] 0.976 | [15] 0.971 | S. cerevisiae deletion strains, locus YKL190W, strain CNB1, hits give low values 0.988 | [16] 1.02 | [17] 1 | [18] 0.991 | [19] 1.01 | [20] 1.01 | [21] 0.993 | [22] 0.999 | [4] 0.979 | [23] 0.963 | [5] 0.983 | [24] 0.961 | [25] 1.02 | [26] 1.01 | [27] 0.952 | [28] 0.898 | [29] 0.981

Cc1cc(NS(=O)(=O)c2ccc(NS(=O)(=O)c3ccc(Cl)cc3)cc2)no1
inactive: [1] 1.03 | [6] 1.02 | [7] 1 | [2] 0.956 | [9] 1.01 | [10] 1 | [3] 1.01 | [11] 1.07 | [12] 0.999 | [13] 1.01 | [14] 1.04 | [15] 1.02 | [16] 1.02 | [17] 1 | [18] 0.983 | [19] 1.07 | [20] 0.988 | [21] 1.01 | [22] 0.956 | [4] 1.02 | [23] 1.03 | [5] 1.01 | [24] 1.02 | [25] 1.06 | [26] 0.902 | [27] 0.995 | [28] 1.08

Cc1cc(NS(=O)(=O)c2ccc(NS(=O)(=O)c3cc(C)c(Cl)cc3C)cc2)no1
inactive: [1] 0.991 | [6] 0.994 | [7] 1 | [8] 0.968 | [2] 1.07 | [9] 0.984 | [10] 1.01 | [11] 1.08 | [12] 0.982 | [14] 1.04 | [15] 1.01 | [16] 1 | [17] 0.979 | [18] 0.947 | [19] 1.09 | [20] 0.971 | [21] 0.99 | [22] 1.02 | S. cerevisiae deletion strains, locus YNL128W, strain TEP1, hits give low values 0.981 | [4] 1.01 | [23] 0.979 | [5] 0.99 | [24] 1.01 | [25] 0.985 | [26] 1.04 | [27] 0.985 | [28] 1.09 | [29] 0.974

Cn1nccc1NS(=O)(=O)c1cccc(Cl)c1
inactive: [1] 1.01 | [6] 1.01 | S. cerevisiae deletion strains, locus YCL061C, strain MRC1, hits give low values 1.02 | [7] 1 | [8] 0.969 | [2] 1.04 | [9] 1.01 | [10] 1.02 | [11] 1.07 | [12] 1.01 | [14] 1.03 | [15] 1.02 | [16] 0.98 | [17] 1.04 | [18] 0.984 | [19] 1.07 | [20] 0.972 | [21] 0.998 | [22] 1.03 | S. cerevisiae deletion strains, locus YMR307W, strain GAS1, hits give low values 0.957 | [4] 1.01 | [23] 1.03 | [5] 1 | [24] 0.995 | [26] 1 | [27] 0.975 | [28] 1.08 | [29] 1.01

O=S(=O)(Nc1ccc(Oc2ccc(OC(F)(F)F)cc2)cc1)c1cccc(Cl)c1
active: [11] 0.562 | S. cerevisiae deletion strains, locus YLR113W, strain HOG1, hits give low values 0.695 | S. cerevisiae deletion strains, locus YPL256C, strain CLN2, hits give low values 0.75
inactive: S. cerevisiae deletion strains, locus YAR019C, strain CDC15, hits give low values 0.982 | S. cerevisiae deletion strains, locus YBL105C, strain PKC1, hits give low values 0.973 | S. cerevisiae deletion strains, locus YBR135W, strain CKS1, hits give low values 0.978 | S. cerevisiae deletion strains, locus YBR136W, strain MEC1, hits give low values 0.982 | S. cerevisiae deletion strains, locus YBR160W, strain CDC28, hits give low values 0.981 | S. cerevisiae deletion strains, locus YDL017W, strain CDC7, hits give low values 0.982 | S. cerevisiae deletion strains, locus YDL028C, strain MPS1, hits give low values 0.982 | [7] 0.991 | S. cerevisiae deletion strains, locus YDL108W, strain KIN28, hits give low values 0.976 | S. cerevisiae deletion strains, locus YDL132W, strain cdc53, hits give low values 0.988 | S. cerevisiae deletion strains, locus YDL214C, strain PRR2, hits give low values 0.932 | S. cerevisiae deletion strains, locus YDR052C, strain DBF4, hits give low values 0.98 | S. cerevisiae deletion strains, locus YDR054C, strain cdc34, hits give low values 0.988 | S. cerevisiae deletion strains, locus YDR226W, strain ADK1, hits give low values 0.984 | S. cerevisiae deletion strains, locus YDR477W, strain SNF1, hits give low values 0.964 | S. cerevisiae deletion strains, locus YER123W, strain YCK3, hits give low values 0.933 | S. cerevisiae deletion strains, locus YER133W, strain GLC7, hits give low values 0.933 | S. cerevisiae deletion strains, locus YFL009W, strain cdc4, hits give low values 0.979 | S. cerevisiae deletion strains, locus YFL029C, strain CAK1, hits give low values 0.985 | S. cerevisiae deletion strains, locus YFR003C, strain YPI1, hits give low values 0.977 | S. cerevisiae deletion strains, locus YFR019W, strain FAB1, hits give low values 0.891 | S. cerevisiae deletion strains, locus YFR028C, strain CDC14, hits give low values 0.985 | S. cerevisiae deletion strains, locus YGR040W, strain KSS1, hits give low values 0.949 | S. cerevisiae deletion strains, locus YGR052W, strain FMP48, hits give low values 0.958 | S. cerevisiae deletion strains, locus YGR092W, strain DBF2, hits give low values 0.937 | S. cerevisiae deletion strains, locus YHR079C, strain IRE1, hits give low values 0.837 | S. cerevisiae deletion strains, locus YHR082C, strain KSP1, hits give low values 0.978 | S. cerevisiae deletion strains, locus YHR205W, strain SCH9, hits give low values 0.955 | S. cerevisiae deletion strains, locus YIL147C, strain SLN1, hits give low values 0.982 | S. cerevisiae deletion strains, locus YJL095W, strain BCK1, hits give low values 0.948 | S. cerevisiae deletion strains, locus YJL128C, strain PBS2, hits give low values 0.936 | S. cerevisiae deletion strains, locus YJL157C, strain FAR1, hits give low values 0.946 | S. cerevisiae deletion strains, locus YJR016C, strain ILV3, hits give low values 0.991 | S. cerevisiae deletion strains, locus YJR066W, strain TOR1 (second series), hits give low values 0.92 | S. cerevisiae deletion strains, locus YJR066W, strain TOR1, hits give low values 0.975 | S. cerevisiae deletion strains, locus YKL048C, strain ELM1, hits give low values 0.945 | S. cerevisiae deletion strains, locus YKL067W, strain YNK1, hits give low values 0.934 | S. cerevisiae deletion strains, locus YKL101W, strain HSL1, hits give low values 0.916 | S. cerevisiae deletion strains, locus YKL193C, strain SDS22, hits give low values 0.984 | S. cerevisiae deletion strains, locus YKL203C, strain TOR2, hits give low values 0.995 | S. cerevisiae deletion strains, locus YLR133W, strain CKI1, hits give low values 0.941 | S. cerevisiae deletion strains, locus YLR403W, strain SFP1, hits give low values 0.954 | S. cerevisiae deletion strains, locus YML070W, strain DAK1, hits give low values 0.923 | S. cerevisiae deletion strains, locus YMR001C, strain CDC5, hits give low values 0.984 | S. cerevisiae deletion strains, locus YMR205C, strain PFK2 (second series), hits give low values 0.954 | S. cerevisiae deletion strains, locus YMR277W, strain FCP1, hits give low values 0.983 | S. cerevisiae deletion strains, locus YNL006W, strain LST8, hits give low values 0.98 | S. cerevisiae deletion strains, locus YNL020C, strain ARK1, hits give low values 0.919 | S. cerevisiae deletion strains, locus YNL161W, strain CBK1, hits give low values 0.977 | S. cerevisiae deletion strains, locus YNL183C, strain NPR1, hits give low values 0.991 | S. cerevisiae deletion strains, locus YNL207W, strain RIO2, hits give low values 0.989 | S. cerevisiae deletion strains, locus YNL222W, strain SSU72, hits give low values 0.979 | S. cerevisiae deletion strains, locus YNL307C, strain MCK1 (second series), hits give low values 0.897 | S. cerevisiae deletion strains, locus YOL078W, strain AVO1, hits give low values 0.991 | S. cerevisiae deletion strains, locus YOL136C, strain PFK27, hits give low values 0.92 | S. cerevisiae deletion strains, locus YOR061W, strain CKA2, hits give low values 0.917 | S. cerevisiae deletion strains, locus YOR119C, strain RIO1, hits give low values 1.03 | S. cerevisiae deletion strains, locus YOR231W, strain MKK1, hits give low values 0.887 | S. cerevisiae deletion strains, locus YOR329C, strain SCD5, hits give low values 0.974 | S. cerevisiae deletion strains, locus YPL031C, strain PHO85, hits give low values 0.95 | S. cerevisiae deletion strains, locus YPL153C, strain RAD53, hits give low values 0.982 | S. cerevisiae deletion strains, locus YPL204W, strain HRR25, hits give low values 0.941 | S. cerevisiae deletion strains, locus YPL209C, strain IPL1, hits give low values 0.977 | S. cerevisiae deletion strains, locus YPR025C, strain CCL1, hits give low values 0.977 | S. cerevisiae deletion strains, locus YPR106W, strain ISR1, hits give low values 0.988 | S. cerevisiae deletion strains, locus YPR111W, strain DBF20, hits give low values 0.969 | S. cerevisiae deletion strains, strain NNK1, hits give low values 0.989 | S. cerevisiae deletion strains, strain TSCII, hits give low values 0.983

— PubChem BioAssay AID1159580 (chemical genetic matrix, 2015)
